M1 ag = human M1 muscarinic receptor agonism. CHO-K1 hM1, Fluo-8 calcium fluorescence, agonist mode; 0% DMSO, 100% acetylcholine EC100. activation, % at 3 µM. hit rate 0.33% among 360,000. AID 588814;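 active means activation above the run's mean compound activation plus 3 SD, cut at about 16% in these data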;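 further: peak over basal fluorescence ratio within a 140 s kinetic read after compound addition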
Target sequence (P11229 whole entry, looked up): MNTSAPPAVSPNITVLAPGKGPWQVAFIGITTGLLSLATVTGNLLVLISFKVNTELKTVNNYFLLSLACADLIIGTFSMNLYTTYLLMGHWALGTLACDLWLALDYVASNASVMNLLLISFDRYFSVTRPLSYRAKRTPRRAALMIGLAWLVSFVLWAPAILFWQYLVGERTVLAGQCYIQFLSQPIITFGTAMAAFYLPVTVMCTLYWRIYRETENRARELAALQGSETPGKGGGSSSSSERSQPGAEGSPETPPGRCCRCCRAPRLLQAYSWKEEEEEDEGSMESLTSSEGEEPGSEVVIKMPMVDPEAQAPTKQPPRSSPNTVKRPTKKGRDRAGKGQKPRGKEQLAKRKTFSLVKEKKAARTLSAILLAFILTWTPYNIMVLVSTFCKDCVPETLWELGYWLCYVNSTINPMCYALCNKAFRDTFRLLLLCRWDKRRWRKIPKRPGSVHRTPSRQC
CHO-K1 Ca PAM = M1 PAM counterscreen hit in parental CHO-K1 cells. hit rate 0.02% among 360,000. ATP EC20, Fluo-8 calcium fluorescence; 0% at ATP EC20, 100% at ATP max. activation, % at 3 µM;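 active means activation above the run cutoff, the mean activation of all test compounds plus 3 SD, cut at about 40% in these data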;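 further: peak over basal fluorescence ratio in a 140 s read after ATP addition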
CHO-K1 Ca ag = M1 agonist counterscreen hit in parental CHO-K1 cells; Fluo-8 calcium fluorescence; scaled to maximal ATP response, vehicle zero; hit rate 0.48% among 360,000; AID 602248; activation, % at 3 µM; in the data active means activation above about 15%;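 further: untransfected CHO-K1 host cells lacking M1 receptor as counterscreen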
CHO-K1 Ca antag = nonselective inhibitor or artifact in parental CHO-K1 cells; ATP-induced calcium, Fluo-8 fluorescence; inhibition, % at 3 µM; hit rate 0.6% among 360,000; AID 602250;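 active means inhibition above a per-plate cutoff, the plate's mean sample inhibition plus 3 SD, cut at about 24% in these data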;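 further: 0% = DMSO plus EC80 ATP and 100% = DMSO alone without ATP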
M1 antag = human CHRM1 antagonism; P11229; CHO-K1 hM1, Fluo-8 calcium fluorescence, ACh EC80 antagonist; inhibition, % at 3 µM; hit rate 1.3% among 360,000; AID 588852;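 active means percent inhibition above its own plate's cutoff, namely the mean of that plate's compound wells plus 3 SD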;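 further: peak over basal fluorescence ratio during 140 s after agonist addition; 0% = ACh EC80 plus DMSO and 100% = DMSO alone without agonist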
M1 PAM = human CHRM1 positive allosteric modulation | AID 588819 | hit rate 0.088% among 360,000 | activation, % at 3 µM | CHO-K1 hM1, Fluo-8 calcium fluorescence, ACh EC20; 0% = ACh EC20, 100% = maximal ACh | P11229; in the data active means activation above about 19%, passing the limit was not always enough
Active calls of the source: *. In the library only some 2.4% were active in any assay of this set; here they are far more common.

How did Cc1nnc2ccc(Oc3ccc(-c4ccccc4)cc3)nn12 do in these assays?
M1 ag: -3; CHO-K1 Ca PAM: -8; CHO-K1 Ca ag: 10; CHO-K1 Ca antag: 40*; M1 antag: 34*; M1 PAM: -12

Results for N#CC1=C(N)Oc2cc(O)c(Cl)cc2C1c1ccccc1F (stereo not given) ?
M1 ag: 26*; CHO-K1 Ca PAM: -6; CHO-K1 Ca ag: 2; CHO-K1 Ca antag: -7; M1 antag: 20; M1 PAM: -15

Results for COc1ccc(CC(N)c2csc(NC(=O)Nc3ccccc3-c3ccccc3)n2)cc1 (stereo not given) ?
M1 ag: -1; CHO-K1 Ca PAM: -6; CHO-K1 Ca ag: 3; CHO-K1 Ca antag: 1; M1 antag: 5; M1 PAM: -4

How did O=C(NCc1ccccc1Cl)[C@H]1CCCN1C(=O)[C@H]1CCCN1C(=O)c1ccccc1 do in these assays?
CHO-K1 Ca PAM: 19; CHO-K1 Ca ag: 2; CHO-K1 Ca antag: -18

What do the screens show for `CC(=O)Nc1ccc(NS(=O)(=O)c2ccc(-c3cnc(C4CC4)o3)cc2)cc1`?
M1 ag: -3; CHO-K1 Ca PAM: 11; CHO-K1 Ca ag: 1; CHO-K1 Ca antag: 4; M1 antag: 15; M1 PAM: -5

Results for COc1ccc(CCn2c(C)cc(C(=O)CSc3nnnn3-c3ccccc3)c2C)cc1 ?
M1 ag: -4; CHO-K1 Ca PAM: -8; CHO-K1 Ca ag: -1; CHO-K1 Ca antag: 24*; M1 antag: 6; M1 PAM: -2

What do the screens show for `CCOC(=O)/C=C/C(=O)Nc1ccc(Oc2ccccc2)cc1`?
M1 ag: -3; CHO-K1 Ca PAM: -3; CHO-K1 Ca ag: 12; CHO-K1 Ca antag: 28*; M1 antag: 28; M1 PAM: -11

Results for COc1cc(C(C)=O)ccc1OCC(=O)Nc1ccc(S(=O)(=O)N2CCCCC2)cc1 ?
M1 ag: -3; CHO-K1 Ca PAM: 3; CHO-K1 Ca ag: 4; CHO-K1 Ca antag: 4; M1 antag: 3; M1 PAM: -13

Results for COc1ccc(-c2ocnc2C(=O)N2CCN(C(c3ccccc3)c3ccccc3)CC2)cc1 ?
M1 ag: -10; CHO-K1 Ca PAM: 0; CHO-K1 Ca ag: -1; CHO-K1 Ca antag: -1; M1 antag: -3; M1 PAM: -9

How did Cc1ccc(NC(=O)c2ccc(Cl)c(S(=O)(=O)N3CCc4ccccc43)c2)nc1 do in these assays?
M1 ag: -2; CHO-K1 Ca PAM: 3; CHO-K1 Ca ag: 0; CHO-K1 Ca antag: 10; M1 antag: -4; M1 PAM: 5

How did Cc1c(C(=O)c2ccc(N(C)C)cc2)c2ccccn2c1CCC#N do in these assays?
M1 ag: 0; CHO-K1 Ca PAM: -18; CHO-K1 Ca ag: 0; CHO-K1 Ca antag: 25*; M1 antag: 2; M1 PAM: 5

Results for COC(=O)c1cc(=O)nc(NN=C2c3ccccc3-c3ccccc32)s1 ?
M1 ag: 6; CHO-K1 Ca PAM: 4; CHO-K1 Ca ag: 2; CHO-K1 Ca antag: 4; M1 antag: -5; M1 PAM: 1

Results for Cc1ccccc1OCC(=O)Nc1ccc([N+](=O)[O-])cc1 ?
M1 ag: -2; CHO-K1 Ca PAM: 9; CHO-K1 Ca ag: 6; CHO-K1 Ca antag: -7; M1 antag: -22; M1 PAM: 5

How did COc1ccc(OC)c(CCNC(=O)C(C)n2nc(C)c3c(C)n(-c4ccc(C)cc4)nc3c2=O)c1 (stereo not given) do in these assays?
M1 ag: -6; CHO-K1 Ca PAM: 0; CHO-K1 Ca ag: 3; CHO-K1 Ca antag: 3; M1 antag: 27; M1 PAM: -11

What do the screens show for `CCCCC(=O)Nc1ncc(S(=O)(=O)c2ccc([N+](=O)[O-])cc2)s1`?
M1 ag: 23*; CHO-K1 Ca PAM: 16; CHO-K1 Ca ag: 9; CHO-K1 Ca antag: -2; M1 antag: -4; M1 PAM: 11

What do the screens show for `CCC(Sc1ccc(Cl)cc1)C(=O)Nc1nnc(-c2cccc([N+](=O)[O-])c2)s1` (stereo not given)?
M1 ag: 20*; CHO-K1 Ca PAM: 23; CHO-K1 Ca ag: 1; CHO-K1 Ca antag: -3; M1 antag: -9; M1 PAM: 5

What do the screens show for `N#Cc1c(-c2ccccc2)cc2nc3ccccc3n2c1N`?
M1 ag: -6; CHO-K1 Ca PAM: 10; CHO-K1 Ca ag: 2; CHO-K1 Ca antag: 12; M1 antag: -7; M1 PAM: 4

How did CCOC(=O)c1[nH]c(C)c(/C(O)=C2\C(=O)C(=O)N(CCCN(CC)CC)C2c2cccnc2)c1C (stereo not given) do in these assays?
M1 ag: -6; CHO-K1 Ca PAM: 10; CHO-K1 Ca ag: 1; CHO-K1 Ca antag: -5; M1 antag: -11; M1 PAM: 5

How did CCN(CC)c1ccc2cc(C(=O)c3cccs3)c(=O)oc2c1 do in these assays?
M1 ag: 131*; CHO-K1 Ca PAM: -1; CHO-K1 Ca ag: 74*; CHO-K1 Ca antag: 40*; M1 antag: 60*; M1 PAM: -36

What do the screens show for `COc1cccc(NC(=O)Nc2ccc(C(C)(C)C)cc2)c1`?
M1 ag: -4; CHO-K1 Ca PAM: -15; CHO-K1 Ca ag: 19*; CHO-K1 Ca antag: 46*; M1 antag: 26*; M1 PAM: -23

Results for CCOc1ccc2c(c1)sc(N)[n+]2Cc1cc(C)cc2cccnc12 ?
M1 ag: -7; CHO-K1 Ca PAM: 3; CHO-K1 Ca ag: 6; CHO-K1 Ca antag: 1; M1 antag: 70*; M1 PAM: -24

Results for O=C1C(Cl)=C(N2CCN(Cc3ccccc3)CC2)C(=O)N1Cc1ccccc1 ?
M1 ag: -7; CHO-K1 Ca PAM: 11; CHO-K1 Ca ag: 1; CHO-K1 Ca antag: 8; M1 antag: 57*; M1 PAM: -25

What do the screens show for `CCc1nc2ccc(C(=O)Nc3cc(-c4ccccc4)ccc3OC)cn2c1N(CCN(C)C)CC1CC1`?
M1 ag: 7; CHO-K1 Ca PAM: -8; CHO-K1 Ca ag: 0; CHO-K1 Ca antag: 12; M1 antag: 22; M1 PAM: -9

How did CC1=C(C(=O)Nc2ccccc2)C(c2ccco2)C(C#N)=C(SCC(=O)OC(C)C)N1 (stereo not given) do in these assays?
M1 ag: -1; CHO-K1 Ca PAM: 1; CHO-K1 Ca ag: 4; CHO-K1 Ca antag: 14; M1 antag: 33*; M1 PAM: -10

How did N#Cc1ccccc1S(=O)(=O)N1CCN(CC(O)COc2ccccc2F)CC1 (stereo not given) do in these assays?
M1 ag: 0; CHO-K1 Ca PAM: -2; CHO-K1 Ca ag: 9; CHO-K1 Ca antag: -7; M1 antag: -9; M1 PAM: 2

Results for O=C(COc1coc(CN2CCN(Cc3ccccc3)CC2)cc1=O)Nc1ccccc1 ?
M1 ag: -8; CHO-K1 Ca PAM: -20; CHO-K1 Ca ag: 0; CHO-K1 Ca antag: 9; M1 antag: -1; M1 PAM: 8

Source: PubChem BioAssay (The Scripps Research Institute Molecular Screening Center)
